# PubChem BioAssay AID1377 (University of Pittsburgh Molecular Library Screening Center, 2008)
# The campaign covered roughly 220,000 compounds. About 830 (0.38%) were called active. This is one part of a sample in which actives are shown more often than they occur.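 The calls were made as follows: active = activation, scaled between plate controls, above about 75% (limit read from the data); inactive = activation under that limit.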
# Experiment: rescue of L929 cells from zVAD death – primary screen (AID 1377);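 also: 0% = zVAD with DMSO and 100% = DMSO alone without zVAD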
# Settings: L929 zVAD necroptosis rescue, ATP luminescence, 24 h, at 10 µM, hits give high values; with zVAD 60 µM unless noted
row,Structure (SMILES),viability rescue
1,COc1cc(Cl)c(C)cc1NC(=O)COC(=O)c1cc(SC)ccc1Cl,-0.03% [with zVAD 20 µM] (inactive)
2,O=C(Nc1nnc(C2CC2)s1)C1=NN(C2CCS(=O)(=O)C2)C(=O)CC1 (stereo not given),1.75% (inactive)
3,C/C(=C/C(=O)N1CCN(C)CC1)C(=O)O,0.98% (inactive)
4,CCOC(=O)C(=O)C1C(=O)Nc2ccccc21 (stereo not given),-0.07% (inactive)
5,COc1ccc(-c2csc(Nc3ccccn3)n2)cc1,1.69% (inactive)
6,COc1ccc(N=Cc2c(O)[nH]c3ccccc23)cc1OC,76.4% [with zVAD 20 µM] (active)
7,CCCCn1c(=O)c(CCC(=O)OCC(=O)Nc2ccc(C)c(Cl)c2)nc2ccccc21,0.2% [with zVAD 20 µM] (inactive)
8,COc1ccc(/C=N/NS(=O)(=O)c2ccc(NC(C)=O)cc2)cc1,0.07% (inactive)
9,Cc1cc(NC(=O)Nc2ccccc2)n(-c2ccccc2)n1,0.11% [with zVAD 20 µM] (inactive)
10,CCOc1cc2[nH]c(=O)n(Cc3ccc(C(=O)NCCCN4CCCC4=O)cc3)c(=O)c2cc1OCC,0.03% (inactive)
11,CC(=O)c1ccc(S(=O)(=O)N2CCN(C(=O)/C=C/c3ccc4ccccc4n3)CC2)cc1,75.2% (active)
12,COc1cc2c(cc1O)[C@H](Cc1ccc(Oc3cc(C[C@@H]4NCCc5cc(OC)c(O)cc54)ccc3O)cc1)NCC2,5.53% (inactive)
13,O=C(O)c1ccccc1-c1ccccc1C(=O)Nc1nccs1,1.12% (inactive)
14,CC(C)NC(=O)/C(C#N)=C\c1ccc(N(C)C)c(Br)c1,0.11% (inactive)
15,Oc1ccc(-c2onc3ccc(Cl)cc23)cc1,82.9% (active)
16,Cc1cccc(C(=O)N2CCC(c3nc4ccccc4s3)CC2)c1,12.5% (inactive)
17,Cn1cccc1C(=O)Nc1nccs1,66.4% [with zVAD 20 µM] (inactive)
18,COc1ccc(-n2cnc3cc(C(=O)NC4CCCC4)ccc32)cc1,76.5% (active)
19,COc1cc(NS(=O)(=O)c2ccc(N/C=C(\C=O)c3nc4cc(Cl)ccc4o3)cc2)nc(OC)n1,0.63% (inactive)
20,COc1cccc(/C=N/NC(=O)CNC(=O)c2ccc(S(=O)(=O)N3CCOCC3)cc2)c1OC,0.08% (inactive)
21,COc1ccc(Nc2nc(NCc3ccco3)nc(N/N=C/c3ccccc3Cl)n2)cc1,0.33% (inactive)
22,O=C(/C=C/c1ccccc1)c1ccccc1O,1.78% (inactive)
23,CCOC(=O)/C(C#N)=C/c1ccc(N2CCCCC2)cc1,68.5% (inactive)
24,COCCN1C2=C(COC(C)(C)C2)C(=S)NC1c1ccccc1 (stereo not given),0.35% (inactive)
25,COc1ccc(CNC(=O)CN2CCC(n3nnc4cc(F)ccc43)CC2)cc1,-0.59% (inactive)
26,CC(NC(=O)Nc1ccc2c(c1)OCO2)c1ccncc1 (stereo not given),1.29% (inactive)
27,O=C(/C=C/c1ccccc1[N+](=O)[O-])NCC1CCCO1 (stereo not given),1.4% (inactive)
28,COc1ccccc1NC(=O)CSc1nnc(-c2ccoc2C)n1CCc1ccccc1,-0.28% [with zVAD 20 µM] (inactive)
29,O=C(CSc1ccc([N+](=O)[O-])cn1)Nc1ccc(N2CCOCC2)c(Cl)c1,80.2% (active)
30,CC(=O)Nc1cccc(-c2cnc3ccccc3n2)c1,82.7% (active)
